Test results from ChEMBL document CHEMBL1961873, “Compounds: GSK PKIS; Assays: Nanosyn kinase panel” (2012).

These compounds were tested against Phosphatidylinositol 4-kinase beta (Homo sapiens) (UniProt Q9UBF8). Conditions: at 1 µM.
Chain of Phosphatidylinositol 4-kinase beta (Homo sapiens) (Q9UBF8 2-816 limits assumed): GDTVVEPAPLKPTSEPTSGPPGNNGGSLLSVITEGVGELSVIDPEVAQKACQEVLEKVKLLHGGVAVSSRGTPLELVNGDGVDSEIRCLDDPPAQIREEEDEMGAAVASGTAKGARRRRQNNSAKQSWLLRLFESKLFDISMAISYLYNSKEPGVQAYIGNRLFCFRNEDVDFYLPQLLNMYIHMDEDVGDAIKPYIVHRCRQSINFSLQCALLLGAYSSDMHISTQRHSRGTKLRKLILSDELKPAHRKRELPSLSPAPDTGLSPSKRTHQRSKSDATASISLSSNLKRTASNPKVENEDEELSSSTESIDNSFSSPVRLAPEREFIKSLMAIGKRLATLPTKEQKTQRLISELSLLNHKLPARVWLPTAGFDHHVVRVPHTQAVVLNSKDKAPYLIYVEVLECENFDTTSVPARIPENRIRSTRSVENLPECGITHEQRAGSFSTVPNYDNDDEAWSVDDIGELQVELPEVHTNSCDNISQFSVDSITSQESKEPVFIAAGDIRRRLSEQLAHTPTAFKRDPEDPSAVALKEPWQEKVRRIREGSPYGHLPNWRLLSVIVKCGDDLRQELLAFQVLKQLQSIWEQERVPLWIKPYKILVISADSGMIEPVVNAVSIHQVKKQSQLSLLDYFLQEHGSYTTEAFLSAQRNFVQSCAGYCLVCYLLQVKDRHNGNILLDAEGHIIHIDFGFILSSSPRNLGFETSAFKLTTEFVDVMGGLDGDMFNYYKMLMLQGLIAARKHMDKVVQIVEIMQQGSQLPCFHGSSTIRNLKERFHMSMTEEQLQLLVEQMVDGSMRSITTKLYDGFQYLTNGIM

Row | Structure (SMILES) | inhibition [%]
1 | ON=C1CCc2cc(-c3nc(C4CCNCC4)[nH]c3-c3ccncc3)ccc21 | -0.63
2 | O=C1Nc2ccc(-c3cccnc3)cc2C1=Cc1cc(Br)c(O)c(Br)c1 | 77.7
3 | CCOc1nccc2c1nc(-c1nonc1N)n2CC | 0.43
4 | c1ccc(Cc2nc3ccc(Nc4ncnc5ccccc45)cc3[nH]2)cc1 | -1.72
5 | O=C(Nc1ccc(Oc2ccc3[nH]c(NC(=O)c4ccco4)nc3c2)cc1)Nc1cc(C(F)(F)F)ccc1F | 1.53
6 | FC(F)(F)c1ccc(-c2nn3ncccc3c2-c2ccnc(Nc3ccc4c(c3)OCCO4)n2)cc1 | -3.87
7 | COc1cc2ncnc(Nc3ccc(C)c(O)c3)c2cc1OC | -0.17
8 | c1ccc(Nc2ncc(-c3ccccc3)o2)cc1 | -3.06
9 | Cc1ccc(NC(=O)CC2CC2)cc1-c1ccc(C(=O)NCC2CC2)cc1 | -2.41
10 | OCc1ccc(-c2nc(-c3ccccn3)c(-c3ccc4c(c3)OCO4)[nH]2)cc1 | -0.21
11 | Cc1ccc(Nc2ccnc(Nc3cccc(C(N)=O)c3)n2)cc1O | 1.94
12 | CN(c1ccc(NC(=O)Nc2ccc(OC(F)(F)F)cc2)cc1)c1ccnc(Nc2cccc(S(N)(=O)=O)c2)n1 | 3.37
13 | CN(C)C(=O)O[C@@H]1CN[C@@H](C#Cc2cc3ncnc(Nc4ccc(OCc5cccc(F)c5)c(Cl)c4)c3s2)C1 | -0.33
14 | NS(=O)(=O)c1ccc(Nc2cc(-c3cccc(O)c3)n[nH]2)cc1 | -1.14
15 | Cc1ccc2c(-c3ccnc(Nc4cccc(C(F)(F)F)c4)n3)c(-c3ccccc3)nn2n1 | -2.31
16 | COC(=O)Nc1nc2cc(Oc3ccc(NC(=O)Nc4cccc(Br)c4)cc3)ccc2[nH]1 | -5.6
17 | N#Cc1c(NC(=O)c2ccccc2F)sc2c1CCCC2 | 2.03

Row | Structure (SMILES) | inhibition [%]
18 | CN(C)CCCn1c(-c2nonc2N)nc2cnccc21 | 3.34
19 | NS(=O)(=O)c1ccc(-c2cc3ccncc3cc2OCc2ccccc2)cc1 | 0.15
20 | NS(=O)(=O)c1cccc(-c2cc3ccncc3cc2OCc2ccccc2)c1 | -5.37
21 | N#Cc1cccc(Nc2nccc(-c3cnn4ncccc34)n2)c1 | 14.8
22 | COc1cccc(-n2nc(C)c3c(N/N=C(\C)c4ccncc4)ncnc32)c1 | -3.63
23 | Oc1cccc(-c2nc(-c3ccccc3)[nH]c2-c2ccncc2)c1 | -3.49
24 | COc1cccc(-n2ncc3c(N/N=C/c4ccc(C)cc4)ncnc32)c1 | 3.16
25 | COc1cccc(-n2ncc3c(N/N=C/c4ccc(S(C)(=O)=O)cc4)ncnc32)c1 | -2.28
26 | NC(=O)c1sc(-n2cnc3ccccc32)cc1OCc1ccccc1Br | -1.28
27 | Cc1cc(O)cc(C)c1/C=C/c1cncc(C(=O)N(C)C)c1 | 0.47
28 | COc1cc(/C=N/Nc2ncnc3c2cnn3C(C)C)ccc1O | 26.5
29 | NS(=O)(=O)c1ccc(N/N=C2\C(=O)Nc3ccc(Cl)cc32)cc1 | -1.54
30 | Cc1cc(Cl)cc2c1NC(=O)C2=NNc1ccc(S(N)(=O)=O)cc1 | 3.24
31 | NC(=O)c1cccc(Nc2nccc(Nc3cccc(F)c3)n2)c1 | 1.27
32 | COc1cc2ncn(-c3cc(OCc4ccccc4S(C)(=O)=O)c(C#N)s3)c2cc1OC | -1.46
33 | CCS(=O)(=O)c1ccc(OC)c(Nc2ncc(-c3cccc(OC)c3)o2)c1 | -0.15
34 | CS(=O)(=O)Nc1cccc(-c2ccc3c(NC(=O)C4CC4)n[nH]c3c2)c1 | 4.39

These compounds were tested against Sphingosine kinase 1 (Homo sapiens) (UniProt Q9NYA1). Conditions: at 0.1 µM.
Chain of Sphingosine kinase 1 (Homo sapiens) (Q9NYA1 whole entry): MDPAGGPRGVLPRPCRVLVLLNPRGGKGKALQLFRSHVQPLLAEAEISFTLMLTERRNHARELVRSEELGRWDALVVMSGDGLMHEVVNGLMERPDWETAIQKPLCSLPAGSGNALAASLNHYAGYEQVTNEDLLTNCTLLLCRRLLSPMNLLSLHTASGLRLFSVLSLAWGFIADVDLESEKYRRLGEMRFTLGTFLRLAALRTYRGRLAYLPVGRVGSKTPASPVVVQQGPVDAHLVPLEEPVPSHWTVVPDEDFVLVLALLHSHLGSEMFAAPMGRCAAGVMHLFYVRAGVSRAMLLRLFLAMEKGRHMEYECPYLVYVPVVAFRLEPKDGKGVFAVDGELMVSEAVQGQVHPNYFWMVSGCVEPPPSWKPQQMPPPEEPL

Row | Structure (SMILES) | inhibition [%]
35 | ON=C1CCc2cc(-c3nc(C4CCNCC4)[nH]c3-c3ccncc3)ccc21 | -1.16
36 | O=C1Nc2ccc(-c3cccnc3)cc2C1=Cc1cc(Br)c(O)c(Br)c1 | 5.72
37 | CCOc1nccc2c1nc(-c1nonc1N)n2CC | 0.81
38 | c1ccc(Cc2nc3ccc(Nc4ncnc5ccccc45)cc3[nH]2)cc1 | 1.07
39 | O=C(Nc1ccc(Oc2ccc3[nH]c(NC(=O)c4ccco4)nc3c2)cc1)Nc1cc(C(F)(F)F)ccc1F | 0.3
40 | FC(F)(F)c1ccc(-c2nn3ncccc3c2-c2ccnc(Nc3ccc4c(c3)OCCO4)n2)cc1 | 0.8
41 | COc1cc2ncnc(Nc3ccc(C)c(O)c3)c2cc1OC | 4.48
42 | c1ccc(Nc2ncc(-c3ccccc3)o2)cc1 | 2.26
43 | Cc1ccc(NC(=O)CC2CC2)cc1-c1ccc(C(=O)NCC2CC2)cc1 | -0.38
44 | OCc1ccc(-c2nc(-c3ccccn3)c(-c3ccc4c(c3)OCO4)[nH]2)cc1 | 0
45 | Cc1ccc(Nc2ccnc(Nc3cccc(C(N)=O)c3)n2)cc1O | 0.79
46 | CN(c1ccc(NC(=O)Nc2ccc(OC(F)(F)F)cc2)cc1)c1ccnc(Nc2cccc(S(N)(=O)=O)c2)n1 | -0.13
47 | CN(C)C(=O)O[C@@H]1CN[C@@H](C#Cc2cc3ncnc(Nc4ccc(OCc5cccc(F)c5)c(Cl)c4)c3s2)C1 | 0.88
48 | NS(=O)(=O)c1ccc(Nc2cc(-c3cccc(O)c3)n[nH]2)cc1 | 1.67
49 | Cc1ccc2c(-c3ccnc(Nc4cccc(C(F)(F)F)c4)n3)c(-c3ccccc3)nn2n1 | 0.67
50 | COC(=O)Nc1nc2cc(Oc3ccc(NC(=O)Nc4cccc(Br)c4)cc3)ccc2[nH]1 | -1.27
51 | N#Cc1c(NC(=O)c2ccccc2F)sc2c1CCCC2 | 0.86

Row | Structure (SMILES) | inhibition [%]
52 | CN(C)CCCn1c(-c2nonc2N)nc2cnccc21 | 2.52
53 | NS(=O)(=O)c1ccc(-c2cc3ccncc3cc2OCc2ccccc2)cc1 | 1.82
54 | NS(=O)(=O)c1cccc(-c2cc3ccncc3cc2OCc2ccccc2)c1 | 0.1
55 | N#Cc1cccc(Nc2nccc(-c3cnn4ncccc34)n2)c1 | -0.07
56 | COc1cccc(-n2nc(C)c3c(N/N=C(\C)c4ccncc4)ncnc32)c1 | 1.12
57 | Oc1cccc(-c2nc(-c3ccccc3)[nH]c2-c2ccncc2)c1 | 1.87
58 | COc1cccc(-n2ncc3c(N/N=C/c4ccc(C)cc4)ncnc32)c1 | 3.47
59 | COc1cccc(-n2ncc3c(N/N=C/c4ccc(S(C)(=O)=O)cc4)ncnc32)c1 | -1.72
60 | NC(=O)c1sc(-n2cnc3ccccc32)cc1OCc1ccccc1Br | 1.25
61 | Cc1cc(O)cc(C)c1/C=C/c1cncc(C(=O)N(C)C)c1 | -0.11
62 | COc1cc(/C=N/Nc2ncnc3c2cnn3C(C)C)ccc1O | 0.17
63 | NS(=O)(=O)c1ccc(N/N=C2\C(=O)Nc3ccc(Cl)cc32)cc1 | 0.4
64 | Cc1cc(Cl)cc2c1NC(=O)C2=NNc1ccc(S(N)(=O)=O)cc1 | 0.93
65 | NC(=O)c1cccc(Nc2nccc(Nc3cccc(F)c3)n2)c1 | 0.35
66 | COc1cc2ncn(-c3cc(OCc4ccccc4S(C)(=O)=O)c(C#N)s3)c2cc1OC | 0.08
67 | CCS(=O)(=O)c1ccc(OC)c(Nc2ncc(-c3cccc(OC)c3)o2)c1 | -0.07
68 | CS(=O)(=O)Nc1cccc(-c2ccc3c(NC(=O)C4CC4)n[nH]c3c2)c1 | 0.08
